According to PubChem BioAssay AID1481 (The Scripps Research Institute Molecular Screening Center, 2009):
The campaign covered roughly 220,000 compounds. About 920 (0.42%) were called active. This is one part of a sample in which actives are shown more often than they occur. No stated cut-off is given here; in the data, active means inhibition above about 15%; inactive means the rest.

The compounds below were run against Transitional endoplasmic reticulum ATPase (Homo sapiens) (UniProt P55072) (assay: p97 ATP hydrolysis blockers – biochemical, primary screen (AID 1481;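 further: 0% = DMSO vehicle and 100% = wells lacking enzyme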)). Conditions: recombinant p97 ATPase, Kinase-Glo ATP luminescence, 3 h; at 8 µM; active compounds read high.
Sequence of Transitional endoplasmic reticulum ATPase (Homo sapiens) (P55072 whole entry, looked up): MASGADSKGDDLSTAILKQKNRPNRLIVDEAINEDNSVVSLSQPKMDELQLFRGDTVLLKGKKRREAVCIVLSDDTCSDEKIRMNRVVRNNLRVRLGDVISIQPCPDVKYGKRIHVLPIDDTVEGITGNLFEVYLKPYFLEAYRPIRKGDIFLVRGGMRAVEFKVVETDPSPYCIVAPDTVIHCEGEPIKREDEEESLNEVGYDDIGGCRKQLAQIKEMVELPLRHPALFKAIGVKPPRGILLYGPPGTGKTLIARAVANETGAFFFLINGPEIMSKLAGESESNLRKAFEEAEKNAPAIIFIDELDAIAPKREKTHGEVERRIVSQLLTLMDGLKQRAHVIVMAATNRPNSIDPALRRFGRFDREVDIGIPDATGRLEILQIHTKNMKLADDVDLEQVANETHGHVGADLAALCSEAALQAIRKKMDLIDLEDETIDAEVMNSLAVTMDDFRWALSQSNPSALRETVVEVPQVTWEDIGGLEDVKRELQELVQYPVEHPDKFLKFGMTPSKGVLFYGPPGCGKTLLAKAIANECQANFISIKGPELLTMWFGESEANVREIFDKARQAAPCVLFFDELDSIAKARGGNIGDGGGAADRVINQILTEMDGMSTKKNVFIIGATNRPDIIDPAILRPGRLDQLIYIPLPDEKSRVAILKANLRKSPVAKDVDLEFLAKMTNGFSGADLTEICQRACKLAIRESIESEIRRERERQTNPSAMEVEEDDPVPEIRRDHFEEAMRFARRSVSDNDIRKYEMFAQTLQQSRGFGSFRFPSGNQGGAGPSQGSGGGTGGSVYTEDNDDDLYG

How did the inhibition turn out when `N#Cc1c(N2CCCCC2)nc(N)c2c(N)nc(SCC(=O)O)cc12` was run?
The inhibition was 53.6% (active).

For `NS(=O)(=O)c1ccc(NC(=O)COC(=O)c2c3c(nc4ccccc24)/C(=C\c2ccc4c(c2)OCO4)CCC3)cc1`, which inhibition is on record?
The inhibition was -1.8% (inactive).

With `NC(=O)c1ccc(NC(=O)COC(=O)c2c3c(nc4ccccc24)/C(=C\c2ccc4c(c2)OCO4)CCC3)cc1` as the compound, how does the inhibition read?
Its inhibition is 21.3% (active).

For `COc1cccc(NC(=S)NCc2ccco2)c1`, which inhibition is on record?
The inhibition was 3.44% (inactive).

How did the inhibition turn out when `COc1ccccc1-n1c(SCC(=O)O)nc2sc3c(c2c1=O)CCC3` was run?
The inhibition was -1.29% (inactive).

`Oc1ccc(N=Cc2c(O)ccc3ccccc23)cc1` was tested. Which inhibition did it give?
The inhibition was 9.71% (inactive).

Which inhibition does the source give for `O=C(/C=C/c1ccc(N2CCOCC2)cc1)c1ccccc1` here?
The inhibition was 3.1% (inactive).

`CCOc1c(CNCc2ccc(C(=O)O)cc2)cccc1OC` was tested. Which inhibition did it give?
Its inhibition is 3.61% (inactive).

With `CCCc1nc2c(c(=O)c3ccccc3n2C)c(=O)n1-c1cc(C)cc(C)c1` as the compound, how does the inhibition read?
The inhibition was 1.03% (inactive).

How did the inhibition turn out when `CCc1nn(CCCN2CCN(c3cccc(Cl)c3)CC2)c(=O)n1CCOc1ccccc1` was run?
The inhibition was -5.07% (inactive).

How did the inhibition turn out when `Cc1ccc(NC(=O)NC2CCCCC2)cc1S(=O)(=O)N1CCOCC1` was run?
Its inhibition is 1.18% (inactive).

With `Fc1ccc(CNCc2ccc(Br)cc2)cc1` as the compound, how does the inhibition read?
The inhibition was 9.11% (inactive).

How did the inhibition turn out when `C=CCOc1c(Br)cc(/C=N\n2nnnc2N)cc1OC` was run?
The inhibition was -2.19% (inactive).

How did the inhibition turn out when `COC(=O)c1scc(C)c1NC(=O)CSc1ccc(Cl)cc1` was run?
The inhibition was -1.74% (inactive).

`CCN(c1ccccc1)S(=O)(=O)c1ccc2[nH]c(=O)[nH]c2c1` was tested. Which inhibition did it give?
Its inhibition is 5.66% (inactive).

Which inhibition does the source give for `C=CCc1cccc2cc(C(=O)NC3CCCC3)c(=O)oc12` here?
The inhibition was 1.22% (inactive).

Which inhibition does the source give for `Nc1nnnn1/N=C/c1cc([N+](=O)[O-])ccc1O` here?
Its inhibition is 1.03% (inactive).

Which inhibition does the source give for `O=C(Nc1ccccc1Cl)/C(Cl)=C(\Cl)S(=O)c1ccccc1` (stereo unspecified) here?
The inhibition was 20% (active).

How did the inhibition turn out when `Cc1ccccc1-n1c(C)cc(/C=C2\NC(=O)NC2=O)c1C` was run?
Its inhibition is -1.59% (inactive).

With `COc1ccc(C(=O)O/N=C(\N)Cc2ccc(Cl)cc2Cl)cc1OC` as the compound, how does the inhibition read?
The inhibition was -0.33% (inactive).

How did the inhibition turn out when `Cc1ccc(C(=O)NC2CC(C)(C)NC(C)(C)C2)c(C)c1` was run?
Its inhibition is -2.82% (inactive).

For `C#CCN1C(=O)C(O)(CC(=O)c2cc(OC)ccc2OC)c2ccccc21` (stereo unspecified), which inhibition is on record?
Its inhibition is 4.75% (inactive).

Which inhibition does the source give for `O=C(c1[nH]ncc1-c1ccc(Cl)cc1)C1CO1` (stereo unspecified) here?
Its inhibition is 18.1% (active).

For `O=C(Nc1ccc2c(c1)OCCO2)C(c1ccc(F)cc1)N1CCCCC1` (stereo unspecified), which inhibition is on record?
The inhibition was -0.16% (inactive).

How did the inhibition turn out when `O=C(CSC1=Nc2ccccc2C2=NC(CC(=O)NCc3ccco3)C(=O)N12)NCc1ccco1` (stereo unspecified) was run?
Its inhibition is 2.33% (inactive).

Which inhibition does the source give for `CC(=O)Nc1ccc(S(=O)(=O)Nc2ccc(-c3ccc4nnc(C)n4n3)cc2)cc1` here?
The inhibition was 0.45% (inactive).

`COc1ccccc1N1CC(O)=C(c2nc3ccccc3s2)C1=N` was tested. Which inhibition did it give?
The inhibition was 6.21% (inactive).

Which inhibition does the source give for `O=C(CC1N=C2c3ccccc3N=C(SCc3ccccc3Cl)N2C1=O)NCc1ccco1` (stereo unspecified) here?
Its inhibition is 2.64% (inactive).

Which inhibition does the source give for `Nn1c(SCC(=O)Nc2nccs2)nncc1=O` here?
The inhibition was 3.78% (inactive).

For `Cc1ccc(C(C[N+](=O)[O-])c2c(C)cc3ccccn23)cc1` (stereo unspecified), which inhibition is on record?
Its inhibition is -4.06% (inactive).

Which inhibition does the source give for `COc1ccc2c(c1)C(=C(C#N)C#N)C(=O)N2CCc1ccccc1` here?
The inhibition was 20.6% (active).

How did the inhibition turn out when `Nc1ccc2nc3c(=O)[nH]c(=S)[nH]c3nc2c1` was run?
The inhibition was 39.2% (active).

For `Cc1cc(C)c2c(n1)nn1c(N3CCOCC3)cc(C)nc21`, which inhibition is on record?
Its inhibition is 5.86% (inactive).

`CCOC(=O)N1CCC(NC(=O)COc2cc(=O)n(C)c3ccccc23)CC1` was tested. Which inhibition did it give?
The inhibition was -0.15% (inactive).

Which inhibition does the source give for `Cc1ccccc1Nc1c(-c2ccccc2)nc2ncccn12` here?
Its inhibition is 4.55% (inactive).

For `CC(=O)c1cc(C#N)c(N2CCCCC2)nc1C`, which inhibition is on record?
Its inhibition is -1.2% (inactive).

For `S=c1[nH]nc(-c2ccc(Cl)cc2)n1CC1CCCO1` (stereo unspecified), which inhibition is on record?
Its inhibition is -0.03% (inactive).

Which inhibition does the source give for `O=C1N=C(N2CCc3ccccc3C2)S/C1=C\c1ccc(O)cc1` here?
The inhibition was 0.81% (inactive).

Which inhibition does the source give for `COc1ccc(C(C(=O)NC2CCCCC2)N(C(=O)Cc2c[nH]c3ccccc23)c2ccccc2)cc1OC` (stereo unspecified) here?
Its inhibition is 14.6% (active).

With `CC(Sc1cccc[n+]1[O-])C(=O)Nc1cccc(S(=O)(=O)N2CCOCC2)c1` (stereo unspecified) as the compound, how does the inhibition read?
The inhibition was 4.59% (inactive).

With `Cc1cccc(NC(=O)c2ccc([N+](=O)[O-])o2)c1` as the compound, how does the inhibition read?
Its inhibition is 0.75% (inactive).

Which inhibition does the source give for `CCOc1cc(/C=N/O)cc(Br)c1OC` here?
Its inhibition is 7.25% (inactive).

For `N#CC1=C(N)Oc2[nH]c(=S)[nH]c(=O)c2C12C(=O)Nc1ccccc12` (stereo unspecified), which inhibition is on record?
The inhibition was 20.7% (active).

How did the inhibition turn out when `COc1cc(C(=O)Nn2c(O)c(C3=c4ccccc4=NC3=O)sc2=S)ccc1O` was run?
Its inhibition is 4.86% (inactive).

`Clc1ccc(C2=CSC3=Nc4cccc5cccc(c45)N23)cc1` was tested. Which inhibition did it give?
The inhibition was 33% (active).

With `CCOc1ccc(C(c2c(C)[nH][nH]c2=O)c2c(C)[nH][nH]c2=O)cc1OCC` as the compound, how does the inhibition read?
Its inhibition is -3.3% (inactive).

How did the inhibition turn out when `O=[N+]([O-])c1cc(Cl)cc(/C=N/NC(=S)Nc2cc(S(=O)(=O)N3CCOCC3)ccc2Cl)c1O` was run?
Its inhibition is 14.6% (active).

With `O=C(N/N=C/c1ccc([N+](=O)[O-])o1)c1cccc(S(=O)(=O)N2CCOCC2)c1` as the compound, how does the inhibition read?
The inhibition was -1.08% (inactive).

Which inhibition does the source give for `COc1cccc(NC(=S)C(C#N)=C2N(C)c3ccccc3N2C)c1` here?
The inhibition was 4.23% (inactive).

`CCC1C=C(c2ccccc2)C=CN=C1N(CC)CC` (stereo unspecified) was tested. Which inhibition did it give?
Its inhibition is -5.24% (inactive).

With `CC(Oc1ccccc1F)C(=O)NN` (stereo unspecified) as the compound, how does the inhibition read?
The inhibition was -4.14% (inactive).

How did the inhibition turn out when `CCc1nc2sc3c(Cl)ncnc3c2c2c1CCCC2` was run?
The inhibition was 6.87% (inactive).

For `Oc1ccc2ccccc2c1C=Nc1ccccc1`, which inhibition is on record?
The inhibition was 4.59% (inactive).

With `COC(=O)Cn1nc(-c2ccccc2)c2cc(Cl)ccc21` as the compound, how does the inhibition read?
The inhibition was -5.36% (inactive).

Which inhibition does the source give for `COc1ccc(NC(=O)/C(Cl)=C(/Cl)S(=O)Cc2ccc(C)cc2)cn1` (stereo unspecified) here?
The inhibition was 10.7% (inactive).

`Cc1ccc(C(=O)N/C(=C/c2cccs2)C(=O)N2CCCCC2)cc1` was tested. Which inhibition did it give?
The inhibition was 1.51% (inactive).

With `COc1ccc(Cl)cc1C(=O)NNC(=O)c1nc2nc(C)cc(C)n2n1` as the compound, how does the inhibition read?
The inhibition was 23.2% (active).

With `CCN(c1ccccc1)S(=O)(=O)c1ccc(N)cc1` as the compound, how does the inhibition read?
Its inhibition is 21.5% (active).

For `CN(C)c1ccc(NC(=O)CSc2n[nH]c(-c3ccco3)n2)cc1`, which inhibition is on record?
Its inhibition is -3.13% (inactive).

Which inhibition does the source give for `O=C(c1ccc(OC2CCN(C(=O)c3cccnc3)CC2)cc1)N1CCCCCC1` here?
Its inhibition is -2.04% (inactive).

For `O=C(NNC(=S)Nc1ccccc1)c1cccc(S(=O)(=O)N2CCOCC2)c1`, which inhibition is on record?
The inhibition was 15.6% (active).
